Source: PubChem (National Center for Advancing Translational Sciences (NCATS))
Shown are actives, neighbours in structure and some others; about 2.4% of the full set was active somewhere.
D2 antag: antagonizes the human D2 dopamine receptor; inhibition, % at 10 µM; HEK293 TREx D2 cells, calcium flux, dopamine EC80; P14416; AID 485344; hit rate 2% among 340,000; in the data active = inhibition above about 30%; inactive = below that, where a call was filed; also: 0% is about no effect
Target sequence (P14416 whole entry, looked up): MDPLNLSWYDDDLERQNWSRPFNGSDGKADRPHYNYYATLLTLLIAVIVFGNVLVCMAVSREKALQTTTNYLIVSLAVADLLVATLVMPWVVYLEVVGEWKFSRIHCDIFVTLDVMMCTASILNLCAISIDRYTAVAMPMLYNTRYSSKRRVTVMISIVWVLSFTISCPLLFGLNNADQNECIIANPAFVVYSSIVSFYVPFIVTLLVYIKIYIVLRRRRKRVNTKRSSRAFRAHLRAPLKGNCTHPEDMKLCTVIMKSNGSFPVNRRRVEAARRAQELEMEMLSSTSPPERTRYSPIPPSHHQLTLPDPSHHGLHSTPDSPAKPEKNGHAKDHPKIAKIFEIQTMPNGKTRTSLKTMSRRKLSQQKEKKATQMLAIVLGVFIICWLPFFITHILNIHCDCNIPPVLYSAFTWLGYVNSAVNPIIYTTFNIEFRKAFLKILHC
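Cells plated overnight at 30 C with tetracycline; no-wash calcium dye, 30–90 min RT; 10 s baseline; compound pinned; 180 s read; EC80 dopamine added; another 180 s read.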
D2 ag-1: activates the human D2 dopamine receptor; hit rate 0.53% among 340,000; HEK293 T-REx D2 cells, calcium flux agonist mode; P14416; AID 485358; activation, % at 2 µM;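 active = activation over 3 SD above normal in the single-dose calcium agonist read, cut at about 30% in these data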; also: 0% is about no effect
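In this primary screen, compounds producing a positive calcium signal within 180 s of addition to tetracycline-induced, force-coupled HEK293 Trex D2 cells are flagged; cells are dye-loaded with a no-wash calcium kit beforehand.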
D2 PAM-1: D2 dopamine receptor (human) potentiation; potentiation, % at 10 µM; AID 485347; HEK293 T-REx D2, calcium flux, EC20 dopamine potentiation; hit rate 0.34% among 340,000; P14416;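 active = potentiation over 3 SD above the plate norm, cut at about 30% in these data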; also: 0% is about no effect
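Potentiation of an EC20 dopamine calcium response measured kinetically over 180 s, after a preceding 180 s compound-only read flagging agonists. Cells: inducible Hek293 Trex D2 line, 4000/well, cultured overnight at 30 C before dye loading.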
D2 ag-2: activates the human D2 dopamine receptor | AID 624465 | activation, % (test concentration not listed) | hit rate 0.084% among 360,000 | DiscoveRx PathHunter D2 beta-arrestin, luminescence, 90 min; 100% = 57 uM dopamine signal | P14416; in the data active = activation above about 40%
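DiscoveRx PathHunter D2 beta-arrestin cells (2,100/well) attached overnight, then compound-stimulated 90 min at 37 C in HBSS/10 mM HEPES/0.1% Tween-20 buffer; beta-galactosidase complementation read by luminescence after 1 h at ambient temperature. Dopamine 57 uM final (EC100) as control.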
D2 PAM-2: potentiates the human D2 dopamine receptor allosterically; P14416; DiscoveRx D2 beta-arrestin cells, luminescence, 90 min; 100% = 57 uM dopamine signal; potentiation, % (concentration not given with the values); hit rate 0.23% among 360,000; AID 624464; in the data active = potentiation above about 50%
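PathHunter beta-arrestin assay in DiscoveRx D2 cells. Compounds were added with an EC20 of dopamine (50 nM final) for 90 min at 37 deg C. Luminescence was read 1 h after detection reagent, with 57 uM dopamine as the EC100 control.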
* hit, by the source's call; ? = inconclusive; . = not tested or not shown.

SMILES	D2 antag	D2 ag-1	D2 PAM-1	D2 ag-2	D2 PAM-2
CCCCCn1c(S(=O)(=O)O)nc2ccccc21	-11.4	0.2	-9.6	0.2	2.9
CC(=O)c1ccc(NC(=O)CN2CCN(CC(=O)Nc3ccc(C(C)=O)cc3)CC2)cc1	13.7	1.7	-0.7	2.9	2.9
CCOc1ccccc1Nc1nnc(SCC(=O)NC2CC2)s1	.	.	.	-1.6	-5.0
COc1ccccc1N1CCN(C(=S)Nc2ccc(F)cc2)CC1	-10.5	1.1	-3.3	3.0	-15.4
CC(NC(=O)CN(C)CC(=O)Nc1ccc(F)c(F)c1F)c1ccccc1 (stereo not drawn)	49.4*	1.8	1.8	-1.3	1.9
CCN(CC)CCNC(=O)c1cc(Cl)c(N)cc1OC	81.8*	1.2	-28.0	-6.8	-22.9
C#CCOc1ccc(CNC[C@H]2O[C@@H](n3cnc4c(N)ncnc43)[C@H](O)[C@@H]2O)cc1	.	.	.	-3.5	-2.6
CC(C)n1cnc2c(N(C)c3ccccc3)nc(N(CCN(C)C)Cc3ccccc3)nc21	33.8*	-0.2	-17.7	2.1	-23.3
COc1ccc(C)cc1CN(C)c1ccc(S(=O)(=O)N2CCN(C)CC2)cn1	-10.3	-0.6	-1.9	-3.4	-3.2
Cc1ccc(Cl)cc1NC(=O)COC(=O)c1ccc(N2CCCC2)c([N+](=O)[O-])c1	57.2*	0.2	-8.8	.	.
CCOc1ccc(NC(=O)CSc2nnc(C3CC3)n2C)cc1S(=O)(=O)N1CCCCC1	43.8*	0.0	-5.5	-0.3	2.6
CCc1ccccc1NC(=S)N(CCN1CCOCC1)C1CCN(C(C)=O)CC1	30.9*	-1.3	0.5	-3.8	-1.1
COc1cccc(C(=O)N(c2ccc(OC)cc2OC)C2C=CS(=O)(=O)C2)c1 (stereo not drawn)	30.5*	0.0	-6.1	-2.3	-6.9
COc1ccc(-c2nnn(CC(=O)c3c[nH]c4ccccc34)n2)cc1OC	-10.4	-1.5	-8.1	2.4	5.4
COc1ccc(-n2nc(C(=O)NCC(=O)N3CCCC(C)C3)c3ccccc3c2=O)cc1Cl (stereo not drawn)	-17.6	-0.1	31.5*	4.6	2.4
COc1ccc(-c2onc3ccc(Cl)cc23)cc1	4.5	0.7	-3.0	12.9	103.7*
CCN(CCN(C)C)C(=O)Cn1ncc2c([nH]c3ccc(C)cc32)c1=O	.	.	-11.3	.	.
Cc1cccc(NC(=O)Cn2nnc(C(=O)NCc3ccco3)c2N)c1	34.4*	1.9	-5.8	-4.0	-3.6
CC(Cc1ccco1)NC(=O)c1ccc(C(F)(F)F)cc1 (stereo not drawn)	32.2*	-1.2	-12.0	-2.5	-13.7
Cc1ccc(C(=O)CCNc2ccccc2)o1	32.5*	-0.2	-6.6	-4.6	28.7
Cc1sc(NC(=O)C2c3ccccc3Oc3ccccc32)c(C(=O)OC(C)C)c1C	.	-0.2	6.4	.	.
Cc1cccc(NS(=O)(=O)c2ccc(C)c(C(=O)NCC(c3ccco3)N3CCCCC3)c2)c1 (stereo not drawn)	10.9	-1.4	-9.9	-2.1	-8.0
C=CCNCCOCCSc1ccc(Cl)cc1	31.8*	-0.4	-19.9	6.2	-27.9
Cc1csc2c(NC3CCN(Cc4ccccc4)CC3)ncnc12	89.2*	-0.8	-24.0	-1.5	-3.9
Cc1nc2c(-c3ccc(F)cc3)c(C)nn2c(C)c1CCC(=O)N1CCOCC1	-13.2	0.3	-18.0	-7.2	-1.6
SMILES	D2 antag	D2 ag-1	D2 PAM-1	D2 ag-2	D2 PAM-2
O=C(NCCc1ccc(Cl)cc1)C(=O)NCC(c1ccc2c(c1)OCO2)N1CCOCC1 (stereo not drawn)	.	-8.4	6.8	.	.
O=C(O)CC(NC(=O)C12CC3CC(CC(C3)C1)C2)c1cc([N+](=O)[O-])ccc1Cl (stereo not drawn)	72.3*	-1.7	9.6	-3.9	2.7
COCCCNC(=S)NC1CC2CCC(C1)N2Cc1ccccc1 (stereo not drawn)	27.5	-0.2	-12.1	-4.1	-16.2
Cc1nc2nc(SCC(=O)NC(C)c3ccccc3)nn2c(C)c1Cc1c(F)cccc1Cl (stereo not drawn)	.	-0.5	.	.	.
O=C(O)CCCC(=O)Nc1cccc([N+](=O)[O-])c1	-14.1	-1.1	37.9*	-0.8	-6.8
CSc1ccccc1C(=O)OCC(=O)N1CCCC1=O	-9.0	0.0	51.9*	-4.8	-5.6
CCOC(=O)C(NC(=O)c1ccccc1Cl)(Nc1ccc(C)c(C)c1)C(F)(F)F (stereo not drawn)	-1.3	-0.7	12.6	2.5	-8.8
CC(=O)C(=Nc1ccccc1Cl)NNc1ccc(Cl)cc1	0.7	0.5	33.7*	?	?
COc1ccc(C2=C(N3CCN(c4cccc(C)c4C)CC3)c3ccccc3C2=O)cc1	.	0.2	-3.9	.	.
CCNC(=S)NC1CC2CCC(C1)N2Cc1ccccc1 (stereo not drawn)	57.0*	0.8	-21.1	2.1	-27.3
O=C(NCc1ccco1)c1ccc2c(c1)C(=O)c1ccccc1-2	30.0*	-1.9	13.8	2.6	-6.9
Cc1ccc(NC(=O)C2CCN(S(=O)(=O)c3ccc4c(c3)NC(=O)C(C)S4)CC2)cc1Cl (stereo not drawn)	72.5*	1.6	-13.8	-0.2	-0.8
CN(C1CCCCC1)S(=O)(=O)c1cccc2nsnc12	31.6*	-1.2	-6.0	-3.9	-4.5
O=C(CN1CCC(O)(c2cccc(F)c2)CC1)NCCc1c[nH]c2ccccc12	44.8*	-0.6	-17.9	-4.5	-24.2
CC(=O)c1ccc(S(=O)(=O)N2CCN(C(=O)c3ccc(-n4nc(C)c(Cl)c4C)cc3)CC2)cc1	30.6*	22.4	-1.1	2.6	-6.3
COc1ccc(Oc2c(C)oc3cc(OC(=O)N4CCOCC4)ccc3c2=O)cc1	4.4	0.3	41.6*	0.3	-5.6
CC(C)C(NC(N)=O)C(=O)NC1CCCCC1 (stereo not drawn)	-2.6	0.7	1.4	.	.
CCCCNC(=S)NNC(=O)c1ccco1	4.4	0.4	45.9*	-2.4	-12.7
COCCNc1nc(Nc2ccc(Cl)cc2F)c2sccc2n1	.	.	.	1.6	-7.0
CCc1cc2c(SCC(=O)N3CCN(C(=O)c4cccs4)CC3)ncnc2s1	.	.	.	0.3	-6.0
CCS(=O)(=O)N1Cc2ccccc2CC1C(=O)Nc1ccc(OC)c(OC)c1 (stereo not drawn)	4.0	0.1	-2.2	-1.8	0.0
O=C(CS(=O)(=O)Cc1ccccc1)Nc1ccc(Cl)cn1	51.9*	0.6	-0.3	-1.7	-8.2
CCOC(=O)c1c(C)oc2nc(C)nc(NCCCN3CCN(c4cc(Cl)ccc4C)CC3)c12	.	1.3	-12.2	.	.
Cc1ccc(S(=O)(=O)CCN2CCN(c3ccccn3)CC2)cc1	-0.7	6.2	-6.3	1.0	-12.4
COc1ccc(S(=O)(=O)N2CCN(C(=O)c3oc4ccccc4c3C)CC2)cc1	-7.4	0.6	-6.5	-0.7	-4.0
